± gives the uncertainty stated by the source. The full ranking holds about 9,900 compounds; the median of “viability index relative to DMSO control” is about 1, and the lowest 2% start at about 0.85. What follows is part of a selection rich in the lowest values, with near analogues and random picks from the rest.

Drawing on the supplement of paper PMC4723716, this text covers viability index for 35 molecules.

In this test the test system is Plasmodium falciparum NF54 stage V gametocytes. Kind of test: viability index relative to DMSO control (fraction); higher = less gametocyte killing. The conditions noted are these: 2.5 µM, incubation time: 72 h. Put shortly:
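In 1,536-well plates, 10 µl of serum-free medium holding P. falciparum NF54 stage V gametocytes (0.75% gametocytemia, 1.25% hematocrit) received compound at 2.5 µM for 72 hr at 37°C in low oxygen. After one to two hours with 3 µl of 2.5 µM MitoTracker Red CMXRos containing 0.13% saponin, red particles of 20–70 µm2 were counted in a single field per well. Viability index is reported as the particle count over the plate mean of wells treated with solvent only.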

[1] abbreviates: library set: Broad Institute DOS.
Where [2] appears, read: library set: Broad Institute Blood Stage.

`NCC[C@@H]1CC[C@H](NS(=O)(=O)c2ccc(Cl)cc2)[C@H](CO)O1` yielded a viability index under setting [1] of 1.08 ± 0.093.

The molecule `CC(C)NC(=O)N1Cc2cc(C(=O)NC3CCC3)nc(-c3cccc(-c4cncnc4)c3)c2[C@@H]1CCO` displayed a viability index under setting [1] of 1.01 ± 0.018.

In the case of `COc1cccc(S(=O)(=O)N2CCCCN3[C@H](CO)[C@@H](c4ccc(C#CCC(C)C)cc4)[C@@H]3C2)c1`, the viability index under setting [1] turned out to be 0.941 ± 0.042.

`C[C@H]1CN([C@@H](C)CO)C(=O)CCCn2nncc2CO[C@H]1CN(C)C(=O)c1ccc2ccn(C)c2c1`: the viability index under setting [1] turned out to be 1.015 ± 0.0067.

Under setting [1], `COc1ccc(CNC(=O)c2cc3c(c(-c4cccc(-c5ccc(C#N)cc5)c4)n2)[C@H](CCO)N([S@@](=O)C(C)(C)C)C3)cc1` had a viability index of 0.977 ± 0.085.

Under setting [1], `CN1[C@@H]2Cn3c(ccc(-c4ccncc4)c3=O)[C@H]1[C@@H](C(=O)N1CCC(Cc3ccccc3)CC1)[C@@H]2CO` displayed a viability index of 1.11 ± 0.041.

On to `COc1cccc(-c2ccc([C@H]3[C@H]4CNC[C@@H]3N4CC3CCCCC3)cc2)c1`, for which, under setting [1], the viability index was 0.963 ± 0.029.

Under setting [1], `Cc1ccc(S(=O)(=O)N(C)C[C@H]2Oc3cc(C#CC4CCCC4)ccc3S(=O)(=O)N([C@@H](C)CO)C[C@@H]2C)cc1` registered a viability index of 0.705 ± 0.12.

Regarding `O=C(Nc1cc(F)ccc1F)N1CCCCN2[C@H](CO)[C@H](c3ccc(C4=CCCCC4)cc3)[C@@H]2C1`, the viability index under setting [1] was found to be 0.935 ± 0.14.

Under setting [1], `C[C@H](CO)N1C[C@H](C)[C@@H](CN(C)C(=O)Nc2cccc(Cl)c2Cl)OCc2ccccc2-c2ccccc2C1=O` yielded a viability index of 0.845 ± 0.043.

Under setting [1], `Cc1noc(C)c1NC(=O)Nc1ccc2c(c1)C(=O)N([C@@H](C)CO)C[C@H](C)[C@H](CN(C)S(=O)(=O)c1cccs1)OCCCC[C@@H](C)O2` returned a viability index of 1.09 ± 0.045.

On to `COc1ccc2c3c([nH]c2c1)[C@@H](CO)N(Cc1cc(OC)cc(OC)c1)C[C@]31CN(C1)C(=O)Nc1c(C)noc1C`, for which the viability index under setting [1] amounted to 0.974 ± 0.12.

The molecule `Cc1cccc(-c2ccc([C@H]3[C@@H](CO)N4CCCCN(S(=O)(=O)c5ccccc5F)C[C@@H]34)cc2)c1` had a viability index under setting [1] of 1 ± 0.044.

Turning to `COc1ccc(C#Cc2ccc([C@@H]3[C@@H](CO)N4CCCCN(C(=O)Nc5cccc(F)c5)C[C@H]34)cc2)cc1`, the viability index under setting [2] was 0.654 ± 0.049.

`COc1cccc(CN2CCCCN3[C@H](CO)[C@@H](c4ccc(C#Cc5cccnc5)cc4)[C@@H]3C2)c1` yielded a viability index under setting [2] of 0.841 ± 0.06.

Consider `CO[C@H](CN(C)C(=O)c1cnccn1)[C@H](C)CN([C@H](C)CO)S(=O)(=O)c1ccccc1`, for which, under setting [1], the viability index stood at 0.948 ± 0.067.

Molecule `COc1ccc2c3c([C@@H](CO)N(C[C@]33CN(C3)C(=O)Nc3cccc(F)c3)C(=O)C3CCOCC3)n(C)c2c1` displayed a viability index under setting [1] of 1.06 ± 0.05.

For the molecule `CN(C)C(=O)c1cccc(-c2ccc3c(c2)[C@@H]2[C@@H](CCN2C(=O)Cc2ccccc2)[C@H](CO)N3)c1`, the viability index under setting [1] stood at 0.991 ± 0.022.

Molecule `COc1ccc(S(=O)(=O)Nc2ccc3c(c2)CC(=O)N([C@@H](C)CO)C[C@H](C)[C@H](CN(C)Cc2ccc(C(=O)Nc4ccccc4N)cc2)O3)cc1` gave a viability index under setting [1] of 0.993 ± 0.024.

Take `C[C@H]1CN([C@@H](C)CO)C(=O)c2c(c3ccccc3n2C)-c2ccccc2CO[C@@H]1CN(C)C(=O)NC1CCCCC1`: under setting [1], the viability index was 1.04 ± 0.11.

With `COc1ccc2c3c([C@H](CO)N(C[C@]33CN(Cc4ccccc4F)C3)C(=O)Nc3ccc(F)cc3)n(C)c2c1`, the viability index under setting [1] was found to be 1 ± 0.091.

`COc1cccc(C#Cc2ccc([C@H]3[C@@H](CO)N4C(=O)CN(C(=O)Cc5ccccc5)C[C@H]34)cc2)c1` came in with a viability index under setting [2] of 0.778 ± 0.047.

Molecule `N#Cc1ccc(-c2ccc([C@@H]3[C@@H]4CN(S(=O)(=O)Cc5ccccc5)C[C@H]3N4)cc2)cc1` gave a viability index under setting [1] of 0.976 ± 0.037.

`C[C@H](CO)N1C[C@H](C)[C@H](CN(C)C(=O)Nc2cccc(C(F)(F)F)c2)OCc2cn(nn2)CCCC1=O`: under setting [1], the viability index is 1.01 ± 0.036.

`Cc1cccc(-c2ccc([C@@H]3[C@@H]4CN(Cc5cccc(F)c5)C[C@H]3N4)cc2)c1`: under setting [1], the viability index was 0.816 ± 0.064.

For the molecule `COc1ccc(C#Cc2cccc(-c3nc(C(=O)N4CCN(Cc5ccccc5)CC4)cc4c3[C@H](CCO)N(S(=O)C(C)(C)C)C4)c2)cc1OC` (stereo partly specified), under setting [1], the viability index turned out to be 1.04 ± 0.11.

As to `CCS(=O)(=O)Nc1ccc2c(c1)C(=O)N(C)[C@@H]1CC[C@H](CC(=O)NCc3ccc(OC)cc3)O[C@H]1CO2`, the viability index under setting [1] turned out to be 1.01 ± 0.078.

Molecule `N#Cc1cccc(-c2ccc([C@@H]3[C@@H](CO)N4CCCCN(Cc5ccccc5F)C[C@H]34)cc2)c1` showed a viability index under setting [1] of 0.889 ± 0.028.

`N#C[C@H]1[C@@H](c2ccccc2)[C@@H](CO)N1C(=O)c1ccc2c(c1)OCO2`: under setting [1], the viability index worked out at 1.08 ± 0.022.

As to `COc1ccc(NC(=O)N2CCCCN3[C@H](C2)[C@@H](c2ccc(-c4ccccc4F)cc2)[C@@H]3CO)cc1`, the viability index under setting [1] amounted to 0.981 ± 0.042.

Molecule `COc1ccc2c(c1)n(C)c1[C@H](CO)N(C[C@]3(CCN(C)CC3)c21)C(=O)c1ccc(F)cc1` yielded a viability index under setting [1] of 1.05 ± 0.018.

For `COc1ccccc1CN1[C@@H]2CNC[C@H]1[C@@H]2c1ccc(-c2cccnc2)cc1`, under setting [1], the viability index is 1.09 ± 0.1.

Under setting [1], `COc1cccc(C#Cc2ccc([C@@H]3[C@H](CO)N4C(=O)CN(C(=O)Cc5cccnc5)C[C@@H]34)cc2)c1` showed a viability index of 0.904 ± 0.094.

As for `COCc1cn([C@@H]2C[C@@H]3O[C@H](CO)CC[C@@H]3O[C@@H]2CCc2ccc(-c3ccc(OC)cc3)cc2)nn1`, the viability index under setting [2] is 0.791 ± 0.041.

`C[C@H]1CN([C@@H](C)CO)C(=O)c2ccccc2-c2ccccc2CO[C@H]1CN(C)C(=O)Nc1ccc(-c2ccccc2)cc1`: the viability index under setting [1] was 0.724 ± 0.14.
